Assay results: the supplement of paper PMC10849652
Of roughly 8,800 targets only a part is listed; those with a hit were picked by preference. About 0.5% of all pairs of compound and target were hits. A number with no mark means an inactive call.

Legend:
Assay in all cases: log2 fold change, soluble protein after heating vs DMSO (PISA); higher = thermal stabilisation; K562 lysate, 10 uM; active = over 0.2 and 3.5 SD of the protein, either way, in both replicates (recomputed)
erlotinib = compound: C#Cc1cccc(Nc2ncnc3cc(OCCOC)c(OCCOC)cc23)c1 [erlotinib]
In short: (§1)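 Log-two fold change in thermal stability relative to solvent controls is reported from duplicates. For each sample, crude K562 extract from dounce-homogenised pellets in PBS pH 7.4 with 1 mM MgCl2, at 1 mg/mL protein, was treated with 10 μM compound for 30 min. Aliquots heated for 3 min across 48°C-58°C were pooled, brought to 0.5% NP-40 at 4°C and cleared at 21,000xg for 90 min. The supernatant was quantified by TMTpro 16plex LC-MS/MS with channel sums equalised.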

[1] = compound: C/C(=N\NC(=O)C1=CC(=CC=C1)S(=O)(=O)N2CCOCC2)/C3=C(C=CC(=C3)Cl)O
In short: as §1

[2] = compound: C1=CC(=CC=C1C2=NC3=C(N2)C=C(C=C3)C(=O)N)OC4=CC=C(C=C4)Cl
In short: as §1

[3] = compound: C1=CC2=C(C=CC(=C2)/C=C\3/C(=O)NC(=NCC4=CC=CS4)S3)N=C1
In short: as §1

[4] = compound: C1=CC2=NC=CN=C2C=C1/C=C/3\C(=O)NC(=O)S3
In short: as §1

[5] = compound: C1=CC=C(C=C1)C2=NC(=C(N2)C3=CC=NC=C3)C4=CC(=C(C=C4)Cl)O
In short: as §1

[6] = compound: C1=CC=C2C(=C1)C3=NNC4=CC=CC(=C43)C2=O
In short: as §1

[7] = compound: C1CCN(C1)C(=O)NC2=CC=CC(=C2)NC3=NC=C(C(=N3)NCCC4=CN=CN4)Br
In short: as §1

[8] = compound: C1CN(CCC1(CC2=CC=C(C=C2)Cl)N)C3=NC=NC4=C3C=CN4
In short: as §1

IRAK-1-4 Inhibitor I = compound: C1COCCN1CCN2C3=CC=CC=C3N=C2NC(=O)C4=CC(=CC=C4)[N+](=O)[O-] [IRAK-1-4 Inhibitor I]
In short: as §1

ibrutinib = compound: C=CC(=O)N1CCC[C@@H](n2nc(-c3ccc(Oc4ccccc4)cc3)c3c(N)ncnc32)C1 [ibrutinib]
In short: as §1

[9] = compound: CC(=O)c1cnc2ccc(-c3cc(Cl)c(O)c(Cl)c3)nc2c1N[C@H]1CC[C@H](CN(C)C)CC1
In short: as §1

ralimetinib = compound: CC(C)(C)Cn1c(N)nc2ccc(-c3[nH]c(C(C)(C)C)nc3-c3ccc(F)cc3)nc21 [ralimetinib]
In short: as §1

[10] = compound: CC(C)(O)CC(=O)NCCn1ccc2ncnc(Nc3ccc(Oc4cccc(C(F)(F)F)c4)c(Cl)c3)c21
In short: as §1

[11] = compound: CC(C)C1=C2N=C(C=C(N2N=C1)NCC3=CC=CC=C3)NCCCCCCN
In short: as §1

[12] = compound: CC1=C(C(CC(=O)N1)C2=CC=C(C=C2)C(F)(F)F)C(=O)NC3=C(C=C4C(=C3)C=NN4)F
In short: as §1

[13] = compound: CC1=C(C2=C(C=C1)C(=O)C3=CC=CC=C3N2CCCN)C
In short: as §1

[14] = compound: CC1=C(C=C(C=C1)NC(=O)C2=CC(=CC=C2)C(C)(C)C#N)NC3=CC4=C(C=C3)N=CN(C4=O)C
In short: as §1

[15] = compound: CC1=C(C=C(C=C1)NC(=O)C2=CC(=CC=C2)N(C)C)NC(=O)C3=CC=C(C=C3)O
In short: as §1

[16] = compound: CC1=CC=C(C=C1)SC2=C3C=C(SC3=CN=C2)C(=O)N
In short: as §1

Sequence of UniProt Q9NVR2 (Q9NVR2 whole entry, looked up): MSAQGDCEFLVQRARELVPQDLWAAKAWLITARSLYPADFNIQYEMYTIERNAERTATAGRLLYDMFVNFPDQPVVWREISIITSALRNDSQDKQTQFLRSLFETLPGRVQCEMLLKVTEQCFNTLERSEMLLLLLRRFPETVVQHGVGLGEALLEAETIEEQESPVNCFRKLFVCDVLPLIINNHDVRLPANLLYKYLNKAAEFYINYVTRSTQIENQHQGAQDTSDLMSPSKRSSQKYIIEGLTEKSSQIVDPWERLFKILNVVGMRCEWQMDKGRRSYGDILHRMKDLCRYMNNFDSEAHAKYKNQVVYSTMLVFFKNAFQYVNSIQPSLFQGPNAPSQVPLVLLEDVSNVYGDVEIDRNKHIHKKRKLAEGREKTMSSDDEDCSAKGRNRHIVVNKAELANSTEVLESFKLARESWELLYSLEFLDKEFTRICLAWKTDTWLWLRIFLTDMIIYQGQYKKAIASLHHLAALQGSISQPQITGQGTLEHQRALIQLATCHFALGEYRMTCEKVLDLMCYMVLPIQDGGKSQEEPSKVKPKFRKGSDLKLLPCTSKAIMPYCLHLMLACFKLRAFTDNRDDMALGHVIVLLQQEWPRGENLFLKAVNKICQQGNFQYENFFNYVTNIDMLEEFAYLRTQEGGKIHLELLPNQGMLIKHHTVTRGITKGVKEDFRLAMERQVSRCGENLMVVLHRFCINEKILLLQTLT
Sequence of UniProt Q5T447 (Q5T447 whole entry, looked up): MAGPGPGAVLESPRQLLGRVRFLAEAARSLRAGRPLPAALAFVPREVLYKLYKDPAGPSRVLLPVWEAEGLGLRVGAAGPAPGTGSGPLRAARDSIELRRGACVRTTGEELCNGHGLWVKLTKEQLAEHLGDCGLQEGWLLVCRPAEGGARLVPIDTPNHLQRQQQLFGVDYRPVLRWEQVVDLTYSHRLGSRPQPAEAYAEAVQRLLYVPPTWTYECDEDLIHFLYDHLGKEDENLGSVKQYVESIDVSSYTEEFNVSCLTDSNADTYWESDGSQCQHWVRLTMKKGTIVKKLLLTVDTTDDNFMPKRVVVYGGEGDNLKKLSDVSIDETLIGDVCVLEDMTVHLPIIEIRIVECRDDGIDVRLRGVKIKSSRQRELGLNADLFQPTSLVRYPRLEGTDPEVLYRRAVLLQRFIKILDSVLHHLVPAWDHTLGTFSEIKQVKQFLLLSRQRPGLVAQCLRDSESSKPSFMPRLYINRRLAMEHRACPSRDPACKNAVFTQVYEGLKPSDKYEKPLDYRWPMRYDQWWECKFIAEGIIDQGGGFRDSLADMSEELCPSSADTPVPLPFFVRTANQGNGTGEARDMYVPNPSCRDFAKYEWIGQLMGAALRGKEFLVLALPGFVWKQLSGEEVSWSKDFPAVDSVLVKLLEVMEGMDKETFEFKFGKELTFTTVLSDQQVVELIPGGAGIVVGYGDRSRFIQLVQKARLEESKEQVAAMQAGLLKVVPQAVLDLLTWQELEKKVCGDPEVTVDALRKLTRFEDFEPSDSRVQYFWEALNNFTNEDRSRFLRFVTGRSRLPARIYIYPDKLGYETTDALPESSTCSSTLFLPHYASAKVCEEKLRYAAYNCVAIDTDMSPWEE
Sequence of UniProt P40939 (P40939 whole entry, looked up): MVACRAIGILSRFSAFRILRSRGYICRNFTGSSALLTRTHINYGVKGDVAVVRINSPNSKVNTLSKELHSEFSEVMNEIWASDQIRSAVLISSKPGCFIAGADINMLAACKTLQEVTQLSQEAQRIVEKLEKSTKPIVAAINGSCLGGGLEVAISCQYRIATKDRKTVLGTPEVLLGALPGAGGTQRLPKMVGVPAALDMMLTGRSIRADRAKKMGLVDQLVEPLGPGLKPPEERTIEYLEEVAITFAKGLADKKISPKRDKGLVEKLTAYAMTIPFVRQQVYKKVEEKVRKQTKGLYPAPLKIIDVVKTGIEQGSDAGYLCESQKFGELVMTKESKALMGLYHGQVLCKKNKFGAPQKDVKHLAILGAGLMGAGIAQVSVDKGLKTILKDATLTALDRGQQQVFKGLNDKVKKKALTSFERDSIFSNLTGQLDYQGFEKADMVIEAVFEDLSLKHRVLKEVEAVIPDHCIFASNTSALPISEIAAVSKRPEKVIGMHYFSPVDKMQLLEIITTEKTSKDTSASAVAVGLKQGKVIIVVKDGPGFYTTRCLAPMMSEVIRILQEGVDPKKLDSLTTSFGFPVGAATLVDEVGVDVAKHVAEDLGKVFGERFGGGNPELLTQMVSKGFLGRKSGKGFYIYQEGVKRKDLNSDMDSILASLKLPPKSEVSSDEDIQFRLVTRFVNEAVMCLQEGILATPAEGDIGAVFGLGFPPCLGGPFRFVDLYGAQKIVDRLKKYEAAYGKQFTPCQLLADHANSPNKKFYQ
Sequence of UniProt O60547 (O60547 whole entry, looked up): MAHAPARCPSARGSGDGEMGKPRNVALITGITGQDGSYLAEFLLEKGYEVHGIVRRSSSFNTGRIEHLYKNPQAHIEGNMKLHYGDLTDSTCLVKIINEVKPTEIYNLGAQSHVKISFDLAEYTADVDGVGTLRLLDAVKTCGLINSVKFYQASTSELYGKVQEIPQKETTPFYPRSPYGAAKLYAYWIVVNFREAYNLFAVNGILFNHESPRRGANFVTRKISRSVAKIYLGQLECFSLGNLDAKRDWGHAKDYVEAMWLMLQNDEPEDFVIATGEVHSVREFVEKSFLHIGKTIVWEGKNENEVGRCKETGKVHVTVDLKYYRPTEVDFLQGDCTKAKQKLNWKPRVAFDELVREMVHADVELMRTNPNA
Sequence of UniProt P04792 (P04792 whole entry, looked up): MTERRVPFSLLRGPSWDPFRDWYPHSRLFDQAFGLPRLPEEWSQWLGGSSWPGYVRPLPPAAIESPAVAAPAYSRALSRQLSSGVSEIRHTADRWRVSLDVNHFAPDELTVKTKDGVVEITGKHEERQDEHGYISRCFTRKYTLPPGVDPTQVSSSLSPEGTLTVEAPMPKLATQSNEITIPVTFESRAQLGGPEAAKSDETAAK
Sequence of UniProt P20839 (P20839 whole entry, looked up): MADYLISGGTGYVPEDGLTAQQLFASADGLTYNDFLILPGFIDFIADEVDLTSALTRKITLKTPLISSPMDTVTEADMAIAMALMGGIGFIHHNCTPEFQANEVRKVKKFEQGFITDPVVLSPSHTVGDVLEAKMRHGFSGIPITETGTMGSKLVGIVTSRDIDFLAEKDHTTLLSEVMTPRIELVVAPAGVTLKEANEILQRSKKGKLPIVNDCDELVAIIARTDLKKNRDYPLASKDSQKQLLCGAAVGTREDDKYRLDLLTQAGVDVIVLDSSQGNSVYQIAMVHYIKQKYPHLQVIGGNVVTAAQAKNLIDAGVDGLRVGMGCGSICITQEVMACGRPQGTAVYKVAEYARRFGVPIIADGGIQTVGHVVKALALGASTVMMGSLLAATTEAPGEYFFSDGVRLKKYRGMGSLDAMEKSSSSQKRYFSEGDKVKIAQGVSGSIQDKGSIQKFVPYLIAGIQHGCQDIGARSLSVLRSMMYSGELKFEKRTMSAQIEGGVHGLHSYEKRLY
Sequence of UniProt Q9H0C8 (Q9H0C8 whole entry, looked up): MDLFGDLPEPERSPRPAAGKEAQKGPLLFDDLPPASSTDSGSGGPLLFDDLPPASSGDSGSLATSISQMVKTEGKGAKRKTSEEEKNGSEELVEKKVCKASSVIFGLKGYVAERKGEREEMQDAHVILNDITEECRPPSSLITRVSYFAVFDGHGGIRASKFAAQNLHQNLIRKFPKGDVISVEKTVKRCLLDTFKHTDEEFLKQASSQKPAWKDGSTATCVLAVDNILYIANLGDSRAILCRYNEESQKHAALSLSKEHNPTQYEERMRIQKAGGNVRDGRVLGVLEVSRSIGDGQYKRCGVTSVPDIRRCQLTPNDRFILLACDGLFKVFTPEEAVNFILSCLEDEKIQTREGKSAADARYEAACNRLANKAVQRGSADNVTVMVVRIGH
Sequence of UniProt Q13547 (Q13547 whole entry, looked up): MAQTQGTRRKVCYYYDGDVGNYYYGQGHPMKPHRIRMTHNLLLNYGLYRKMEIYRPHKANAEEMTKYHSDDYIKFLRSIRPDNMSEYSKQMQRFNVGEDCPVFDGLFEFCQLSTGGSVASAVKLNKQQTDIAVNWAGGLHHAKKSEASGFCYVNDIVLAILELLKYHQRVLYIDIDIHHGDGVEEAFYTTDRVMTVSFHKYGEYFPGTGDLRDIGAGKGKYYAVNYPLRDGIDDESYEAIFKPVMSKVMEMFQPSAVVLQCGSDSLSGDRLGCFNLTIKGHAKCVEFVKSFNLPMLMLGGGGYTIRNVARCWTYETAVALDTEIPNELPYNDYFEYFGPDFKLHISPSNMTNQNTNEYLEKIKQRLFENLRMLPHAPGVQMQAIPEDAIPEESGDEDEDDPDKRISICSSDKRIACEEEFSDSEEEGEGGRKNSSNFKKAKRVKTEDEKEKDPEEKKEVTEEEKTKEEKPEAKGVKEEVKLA
Sequence of UniProt P49841 (P49841 whole entry, looked up): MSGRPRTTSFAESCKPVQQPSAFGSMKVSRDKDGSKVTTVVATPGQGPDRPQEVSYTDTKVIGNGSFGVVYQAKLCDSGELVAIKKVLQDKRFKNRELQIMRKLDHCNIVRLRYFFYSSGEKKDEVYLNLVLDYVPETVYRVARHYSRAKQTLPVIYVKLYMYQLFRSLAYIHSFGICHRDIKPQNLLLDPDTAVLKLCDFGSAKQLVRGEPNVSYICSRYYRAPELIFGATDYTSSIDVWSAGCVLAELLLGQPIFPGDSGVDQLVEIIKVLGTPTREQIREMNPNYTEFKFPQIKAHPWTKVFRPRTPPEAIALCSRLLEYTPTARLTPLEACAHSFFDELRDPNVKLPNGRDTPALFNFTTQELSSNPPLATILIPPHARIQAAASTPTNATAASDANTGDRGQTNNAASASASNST

| Target | log2 fold change (erlotinib) | log2 fold change [1] | log2 fold change [2] | log2 fold change [3] | log2 fold change [4] | log2 fold change [5] | log2 fold change [6] | log2 fold change [7] | log2 fold change [8] | log2 fold change (IRAK-1-4 Inhibitor I) | log2 fold change (ibrutinib) | log2 fold change [9] | log2 fold change (ralimetinib) | log2 fold change [10] | log2 fold change [11] | log2 fold change [12] | log2 fold change [13] | log2 fold change [14] | log2 fold change [15] | log2 fold change [16] |
| --- | --- | --- | --- | --- | --- | --- | --- | --- | --- | --- | --- | --- | --- | --- | --- | --- | --- | --- | --- | --- |
| GOLGA1 (UniProt Q92805) | 0.029 | 0.09 | -0.002 | -0.004 | 0.021 | 0 | 0.124 | 0.018 | 0.038 | 0.017 | 0.128 | 0.008 | -0.024 | -0.018 | -0.019 | 0.081 | 0.027 | -0.023 | 0.019 | 0.034 |
| HMGN5 (UniProt P82970) | 0.013 | -0.122 | 0.052 | 0.021 | -0.002 | -0.013 | 0.024 | 0.067 | 0.024 | 0.007 | -0.035 | -0.012 | -0.064 | -0.021 | 0.006 | -0.004 | -0.035 | -0.011 | 0.036 | -0.056 |
| GIT1 (UniProt Q9Y2X7) | -0.003 | 0.011 | -0.039 | 0.054 | -0.014 | -0.014 | -0.009 | 0 | -0.011 | 0.017 | 0.075 | -0.002 | -0.042 | 0.033 | -0.004 | -0.074 | -0.012 | 0.044 | -0.007 | 0.024 |
| IMPDH1 isoform 6 (UniProt P20839) | 0.018 | 0.036 | -0.031 | 0.009 | -0.001 | -0.001 | 0.017 | 0.028 | 0.032 | 0.003 | -0.007 | 0.009 | 0.034 | -0.007 | 0.01 | -0.039 | 0.033 | 0.014 | -0.005 | -0.004 |
| HECTD3 (UniProt Q5T447) | 0.027 | 0 | -0.005 | 0.008 | 0.022 | 0.018 | -0.008 | -0.028 | -0.026 | 0.008 | 0.054 | 0.019 | 0.037 | -0.027 | -0.022 | -0.043 | 0.022 | -0.014 | 0.002 | 0.011 |
| INF2 (UniProt Q27J81) | 0.004 | -0.014 | -0.027 | 0.069 | 0.004 | -0.024 | -0.019 | 0.031 | 0.056 | -0.011 | 0.036 | -0.007 | 0.018 | 0.049 | -0.012 | 0.004 | 0.07 | -0.004 | -0.027 | -0.015 |
| HADHA (UniProt P40939) | -0.08 | 0.042 | 0.387 (active) | 0.014 | -0.087 | -0.003 | 0.026 | -0.067 | 0.04 | 0.031 | 0.078 | -0.057 | 0.012 | 0.05 | -0.042 | -0.031 | -0.01 | 0.055 | -0.033 | 0.077 |
| GSE1 (UniProt Q14687) | 0.012 | -0.022 | 0.025 | 0.003 | -0.001 | -0.013 | -0.048 | -0.032 | -0.018 | -0.011 | 0.006 | -0.021 | 0.015 | -0.026 | -0.004 | -0.009 | 0.008 | -0.055 | 0.035 | -0.016 |
| GSK3B isoform 2 (UniProt P49841) | 0.043 | -0.323 | 0.036 | 0.145 | 0.085 | 0.459 | 0.132 | 0.202 | -0.011 | -0.002 | -0.064 | 0.344 | -0.012 | -0.008 | -0.016 | -0.04 | -0.006 | -0.018 | -0.029 | 0.189 |
| INTS5 (UniProt Q6P9B9) | 0.002 | -0.061 | -0.082 | -0.04 | 0.068 | -0.072 | -0.098 | -0.001 | 0.247 | -0.015 | 0.051 | 0.056 | 0.051 | -0.038 | -0.06 | -0.013 | 0.021 | 0 | 0.039 | 0.003 |
| INTS10 (UniProt Q9NVR2) | 0.008 | 0.056 | -0.001 | 0.061 | -0.044 | 0.026 | -0.061 | -0.006 | 0.044 | -0.004 | 0.079 | 0.021 | 0.01 | -0.02 | -0.023 | 0.036 | 0 | 0.002 | -0.014 | 0.036 |
| GMDS (UniProt O60547) | 0.017 | 0.005 | 0.029 | -0.054 | -0.012 | -0.023 | -0.043 | 0.019 | 0.036 | 0.01 | 0.042 | -0.018 | 0.025 | 0.01 | -0.023 | 0.031 | 0.022 | 0.027 | 0.008 | 0.015 |
| HDAC1 (UniProt Q13547) | 0 | -0.046 | -0.012 | 0.015 | 0.003 | -0.013 | -0.024 | -0.014 | -0.036 | -0.043 | -0.026 | -0.001 | 0.031 | 0.01 | -0.001 | 0.001 | -0.008 | -0.022 | 0.008 | 0.011 |
| ILKAP (UniProt Q9H0C8) | -0.042 | -0.01 | -0.007 | 0.027 | -0.021 | -0.005 | 0.015 | -0.022 | -0.043 | 0.004 | -0.018 | 0 | -0.007 | 0.031 | -0.032 | 0.007 | 0.037 | -0.016 | 0 | -0.002 |
| HSPB1 (UniProt P04792) | 0.004 | -0.03 | 0.03 | -0.012 | 0.001 | -0.009 | 0.034 | -0.013 | -0.025 | 0.006 | -0.015 | -0.008 | 0.022 | -0.016 | 0.012 | 0 | 0.016 | -0.117 | 0.006 | 0.003 |
| KHDRBS1 (UniProt Q07666) | -0.013 | 0.001 | -0.035 | 0.009 | -0.038 | 0.006 | -0.016 | 0.026 | 0.037 | -0.013 | 0.023 | -0.517 (active) | -0.021 | -0.009 | 0.016 | 0.023 | 0.007 | -0.026 | 0 | 0.044 |
